± gives the standard deviation of the averaged measurements.

Our source for the MAPPIT interaction score values is the supplement of paper PMC10105736.

Common to all, as to test: MAPPIT interaction score (arbitrary units); higher = stronger binary interaction signal, active = hit call of the paper
One assay has as its target Taf12. The following applies: MAPPIT configuration: N-N; pair source set: Curagen_low_conf.
A further assay addresses Tim17b2. To be noted: MAPPIT configuration: N-C.
For a further assay, the target named is THG. The following applies: MAPPIT configuration: N-N; pair source set: screen_2.
Another assay has as its target Traf-like. The following applies: MAPPIT configuration: N-N; pair source set: Curagen_low_conf.
The target in a further assay is TfIIA-L. To be noted: MAPPIT configuration: N-N; pair source set: screen_2.
The target of a further assay is Tsp96F. To be noted: MAPPIT configuration: N-C; pair source set: screen_3.
Another assay has as its target ninaD. The following applies: MAPPIT configuration: N-C; pair source set: screen_3.
A further assay deals with Tcs6. The following applies: MAPPIT configuration: N-N; pair source set: screen_2.
For the next assay, the target named is Tm1. To be noted: MAPPIT configuration: N-N; pair source set: Curagen_high_conf.
The target in another assay is Syp. The following applies: MAPPIT configuration: N-N; pair source set: DPIM.
The target in the next assay is TwdlW. The following applies: MAPPIT configuration: N-N; pair source set: Lit-BS-16.
A further assay has as its target Tgi. To be noted: MAPPIT configuration: N-N; pair source set: Lit-BM-16.
A further assay concerns the target yki. The following applies: MAPPIT configuration: N-N; pair source set: Lit-BM-16.
In the next assay the target is Trxr1. To be noted: MAPPIT configuration: N-N; pair source set: Finley_Y2H.
In another assay the target is Tom20. To be noted: MAPPIT configuration: N-N; pair source set: DPIM.
The target in a further assay is Tsp74F. To be noted: MAPPIT configuration: N-C; pair source set: screen_3.
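Further: HEK293T cells with Epo stimulation, STAT-responsive firefly luciferase reporter, fold induction versus unstimulated cells divided by the larger fold induction of two negative controls lacking either bait or prey.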

B1: CtsF (protein)
chain: MRLFAAATVALVLLLGQAAGEELAEERAGQAQGDAESTESSETTTDQAVSEPPITLVHVLNPGEREYLSPNLIGVQNIAMTFLPLSMNFVNIIDAFREITAGVRYEILLNALDTKAIQPAEADIVCRLVILEKPWLRTQWGDKHRELVTSNCTDPAVNSVAGDPAEKARLLNEKYVHRSRRSANDILGRHKPYDEEAAKAQLQKSLDKLTAGEGPHYKIVKVYSASRQVDSGILTRIDADLIDGSEEQHRCIVDIWTKVWVRKDEHEITFKCRNQPVVQARHTRSVEWAEKKTHKKHSHRFDKVDHLFYKFQVRFGRRYVSTAERQMRLRIFRQNLKTIEELNANEMGSAKYGITEFADMTSSEYKERTGLWQRDEAKATGGSAAVVPAYHGELPKEFDWRQKDAVTQVKNQGSCGSCWAFSVTGNIEGLYAVKTGELKEFSEQELLDCDTTDSACNGGLMDNAYKAIKDIGGLEYEAEYPYKAKKNQCHFNRTLSHVQVAGFVDLPKGNETAMQEWLLANGPISIGINANAMQFYRGGVSHPWKALCSKKNLDHGVLVVGYGVSDYPNFHKTLPYWIVKNSWGPRWGEQGYYRVYRGDNTCGVSEMATSAVLA
On to B1, for which the MAPPIT interaction score with Taf12 was 0.31 (inactive).

B2: meigo (protein)
chain: MNLPERSRFVIYAVGIFVCYFLYGIVQEKLTRGRYGEEVQTDGSVGERFTYALALVWVQCLCNYVFAKVLLTIRPQKEDTTNAGSYVACSLTYLLAMVSTNMAMRWVPYPTAVVGKSAKPIPVMILGVLIGRKSYSWTRYACVLTIVLGVILFMYKEGKVSNLPAETTLLGEVLLFLSLSMDGLTGAVQERIRAASAPSGQQMMRAMNFWSTLMLGVAMVFTGEAKEFMYFTIRHPEAWTHLSLIAVCGVLGQFFIFLMVASFGPLACSVVTTTRKFFTVLCSVLLFGNVLIARQWLGAVLVFAALFVDMLYGKKAPLATAKKPPVEGKLSEEKKLNS
Regarding B2, the MAPPIT interaction score with Tim17b2 (pair source set: screen_4) was -0.125 (inactive).

B3: snf (protein)
chain: MEMLPNQTIYINNLNEKIKKEELKKSLYAIFSQFGQILDIVALKTLKMRGQAFVIFKEIGSASNALRTMQGFPFYDKPMQIAYSKSDSDIVAKIKGTFKERPKKVKPPKPAPGTDEKKDKKKKPSSAENSNPNAQTEQPPNQILFLTNLPEETNEMMLSMLFNQFPGFKEVRLVPNRHDIAFVEFTTELQSNAAKEALQGFKITPTHAMKITFAKK
On to B3, for which the MAPPIT interaction score with THG is 0.333 (inactive).

B4: Mlp84B (protein)
chain: MPSFQPIEAPKCPRCGKSVYAAEERLAGGYVFHKNCFKCGMCNKSLDSTNCTEHERELYCKTCHGRKFGPKGYGFGTGAGTLSMDNGSQFLRENGDVPSVRNGARLEPRAIARAPEGEGCPRCGGYVYAAEQMLARGRSWHKECFKCGTCKKGLDSILCCEAPDKNIYCKGCYAKKFGPKGYGYGQGGGALQSDCYAHDDGAPQIRAAIDVDKIQARPGEGCPRCGGVVYAAEQKLSKGREWHKKCFNCKDCHKTLDSINASDGPDRDVYCRTCYGKKWGPHGYGFACGSGFLQTDGLTEDQISANRPFYNPDTTSIKARDGEGCPRCGGAVFAAEQQLSKGKVWHKKCYNCADCHRPLDSVLACDGPDGDIHCRACYGKLFGPKGFGYGHAPTLVSTSGESTIQFPDGRPLAGPKTSGGCPRCGFAVFAAEQMISKTRIWHKRCFYCSDCRKSLDSTNLNDGPDGDIYCRACYGRNFGPKGVGYGLGAGALTTF
Turning to B4, the MAPPIT interaction score with Traf-like is -0.422 (inactive).

B5: TfIIA-S-2 (protein)
chain: MNYQHYRATTLGRTLQDTLDEMMERGDITKKIANLVLLRYDKSISTALKDHGTSNMSFTAERLETFRCCDNVWTLILKDAEFREDQHSLKVDVVKIVACLGTDNGNE
As to B5, the MAPPIT interaction score with TfIIA-L is 3.17 ± 3.8.

B6: Tpst (protein)
chain: MRLPYRNKKVTLWVLFGIIVITMFLFKFTELRPTCLFKVDAANELSSQMVRVEKYLTDDNQRVYSYNREMPLIFIGGVPRSGTTLMRAMLDAHPDVRCGQETRVIPRILQLRSHWLKSEKESLRLQEAGITKEVMNSAIAQFCLEIIAKHGEPAPRLCNKDPLTLKMGSYVIELFPNAKFLFMVRDGRATVHSIISRKVTITGFDLSSYRQCMQKWNHAIEVMHEQCRDIGKDRCMMVYYEQLVLHPEEWMRKILKFLDVPWNDAVLHHEEFINKPNGVPLSKVERSSDQVIKPVNLEAMSKWVGQIPGDVVRDMADIAPMLSVLGYDPYANPPDYGKPDAWVQDNTSKLKANRMLWESKAKQVLQMSSSEDDNTNTIINNSNNKDNNNNQYTINKIIPEQHSRQRQHVQQQHLQQQQQQHLQQQQHQRQQQQQQREEESESEREAEPDREQQLLHQKPKDVITIKQLPLAGSNNNNINNNINNNNNNNNIMEDPMADT
Take B6: the values for the MAPPIT interaction score with Tsp96F and with ninaD were -0.524 (inactive) and 0.243 (inactive), respectively.

B7: Tcs3 (protein)
chain: MVCALGIEGSANKIGIGIIRDGKVLANVRRTYITPPGEGFLPKETAKHHREAILGLVESSLKEAQLKSSDLDVICYTKGPGMAPPLLVGAIVARTLSLLWNIPLLGVNHCIGHIEMGRLITGAQNPTVLYVSGGNTQVIAYSNKRYRIFGETIDIAVGNCLDRFARIIKLSNDPSPGYNIEQLAKSSNRYIKLPYVVKGMDVSFSGILSYIEDLAEPGKRQNKRKKPQEEEVNNYSQADLCYSLQETIFAMLVEITERAMAHCGSNEVLIVGGVGCNERLQEMMRIMCEERGGKLFATDERYCIDNGLMIAHAGAEMFRSGTRMPFEESYVTQRFRTDEVLVSWRDD
For B7, in the assay with Tcs6, the MAPPIT interaction score was 1.93 (inactive).

B8: RpS19b (protein)
chain: MPGVTVKEIDQHVLTKNMAAFLKKSGKIFVPEQAVYMKTGKFKETAPTDDDWFYTRCASIMRHLYLRSPAGVGAFTKVYSGRKRNGVRPSKHCRSSDGCIRKALQALEAANMVERHPDGGRKLTPQGQRNLDRIANKIVAKQRERSAPVSMIITT
On to B8, for which the MAPPIT interaction score with Tm1 is 0.314 (inactive).

B9: grass (protein)
chain: MMIASSLAVLYGIAIVSSMGVQSARADYADDCTTPDGDQGQCMPFSSCRTIEERLTEAQKAGQKVPADYASYLQKALCGEFNGVRHFCCPSANIQHNSKVMSLFKDENFDCGNFLSQRVSNGYEVKLSSRPWMALLRYQQFGESRFLCGGAMISERYILTAAHCVHGLQNDLYEIRLGEHRISTEEDCRQQGRKKKCAPPVVNVGIEKHLIHEKYDARHIMHDIALLKLNRSVPFQKHIKPICLPITDELKEKAEQISTYFVTGWGTTENGSSSDVLLQANVPLQPRSACSQAYRRAVPLSQLCVGGGDLQDSCKGDSGGPLQAPAQYLGEYAPKMVEFGIVSQGVVTCGQISLPGLYTNVGEYVQWITDTMASNGL
Turning to B9, the MAPPIT interaction score in the assay with Syp was -0.0477 (inactive).

B10: RpS3 (protein)
chain: MNANLPISKKRKFVSDGIFKAELNEFLTRELAEDGYSGVEVRVTPSRTEIIIMATKTQQVLGEKGRRIRELTAMVQKRFNFETGRIELYAEKVAARGLCAIAQAESLRYKLTGGLAVRRACYGVLRYIMESGAKGCEVVVSGKLRGQRAKSMKFVDGLMIHSGDPCNDYVETATRHVLLRQGVLGIKVKVMLPYDPKNKIGPKKPLPDNVSVVEPKEEKIYETPETEYKIPPPSKPLDDLSEAKVL
For the molecule B10, the MAPPIT interaction score with TwdlW is -0.331 (inactive).

B11: sd (protein)
chain: MKNITSSSTCSTGLLQLQNNLSCSELEVAEKTEQQAVGPGTIPSPWTPVNAGPPGALGSADTNGSMVDSKNLDVGDMSDDEKDLSSADAEGVWSPDIEQSFQEALSIYPPCGRRKIILSDEGKMYGRNELIARYIKLRTGKTRTRKQVSSHIQVLARRKLREIQAKIKVQFWQPGLQPSTSQDFYDYSIKPFPQPPYPAGKTSTAVSGDETGIPPSQLPWEGRAIATHKFRLLEFTAFMEIQRDEIYHRHLFVQLGGKPSFSDPLLETVDIRQIFDKFPEKSGGLKDLYEKGPQNAFYLVKCWADLNTDLTTGSETGDFYGVTSQYESNENVVLVCSTIVCSFGKQVVEKVESEYSRLENNRYVYRIQRSPMCEYMINFIQKLKNLPERYMMNSVLENFTILQVMRARETQETLLCIAYVFEVAAQNSGTTHHIYRLIKE
As to B11, the MAPPIT interaction score with Tgi is 0.163 (inactive); with yki, 0.822 (inactive).

B12: CG7639 (protein)
chain: MPKSGRDGGASKDSKYDLSKISARVDRVNVSGLLRTHNDYVMRAADGLFKASNFQDLMLEAMSTKSYLHELGIFKDVSVHIDVSRGADASPQGYEVTFKGNEMSRMMGSAGTEIGQNEGSLRTELTIPNILGRGENISLQGSYSSTRANDLQLKFWKPFFHTRFKENRPEMSFSIFRQTDRFDISSFQTTNIGYLVDFSAHTMVGVDLTHSLQYENAIRDVGLLNKSVPFAIRDHCGPKLASLLRYSVVYDNRDGNVFPTRGIYLKSVNEYCGLGGNVAYTSSTAHGELNVPLFAGLVAQFCARVGVVKETKNTTQLPISSLFYCGGPLTLRGFKFGGAGPVVESTPIGAQSFWCTGAHLWAPLPFAGVFKNLASHFRMHFFYNIGNNNSFSTENMRSAFGMGLAVKLAERARIELNYCVPVRHQDTDRILNGFQFGIGYEFV
For B12, the MAPPIT interaction score with Trxr1 was -0.0261 (inactive).

B13: grk (protein)
chain: MMQIPFTRIFKVIFVLSTIVAVTDCCSSRILLLREHTLKIVQHQHSHMHEHAHELQQQIQETAVELLNRLELQRKQLEASAQEEADQLHPDTDPNPDSGGQLPNADDSIAADPEQDGIILGSSTDTWLASESSTPITDSETVTTPETVTHTGEPPPDPSSSSTPDSTTPSPNDKETEIQMLPCSEAYNTSFCLNGGHCFQHPMVNNTVFHSCLCVNDYDGERCAYKSWNGDYIYSPPTAQRKVRMAHIVFSFPVLLMLSSLYVLFAAVFMLRNVPDYRRKQQQLHLHKQRFFVRC
Consider B13, for which the MAPPIT interaction score with Tom20 is 0.109 (inactive).

B14: CG3792 (protein)
chain: MTDLIRQGALFLMSEKCYDNYFLYHNFLDVPCFKALLSKGLGLAIIAGSVLVKVPQVLKILNSKSGEGINIVGVVLDLLAISFHLSYNFMHGYPFSAWGDSTFLAIQTVTIAVLVLFFNGRKAQSGLFLVGYVVLMYVLNSGLTPMSVLFTIQSCNIPILLVGKLSQAYTNYQAGSTGQLSAATVIMMFAGSVARIFTSIQETGDFMIILTFIASTFANSVILGQLIYYWNKPAGVKVKDSKAKKPKTKKDD
Regarding B14, in the assay with Tim17b2 (pair source set: screen_3), the MAPPIT interaction score was -0.183 (inactive).

B15: Surf4 (protein)
chain: MSIPNEYIAKTEDVAEQVIKRGKNVLPTVARLCLIATFFEDGLRMYIQWNEQREYMDMSWGCGKFLATVFVLVNLLGQLGGCGMVMARFKVDIAVGLLFFIVVLQTVAYSILWDFQFLLRNFALIGALLLVLAEARIEGRSLFAGVPSMGENKPKNFMQLAGRILLAFMFITLIRFELSVWQVIQDIIGSILMVLVVLGYKTKLSALILVALLTILNLYHNAWWTIPSYKPLRDFLKYDFFQTLSVIGGLLMIVSLGPGGVSMDEHKKKW
With B15, the MAPPIT interaction score in the assay with Tsp74F is -0.232 (inactive).
